In ChEMBL document CHEMBL3433997, “St. Jude Leishmania screening dataset” (2016):

Legend:
Format in all cases: functional
[1] = target: Solute carrier family 2, facilitated glucose transporter member 1 (Homo sapiens) (UniProt P11166); test: ST_JUDE_LEISH: Cytotoxicity at 2uM final concentration against transgenic Leishmania Mexicana promastigotes LmGLUT1 that are glucose transport deficient and complemented with the human glucose transporter GLUT1. Activity is measured by DNA content using SYBR green in vitro
Chain of Solute carrier family 2, facilitated glucose transporter member 1 (Homo sapiens) (P11166 whole entry): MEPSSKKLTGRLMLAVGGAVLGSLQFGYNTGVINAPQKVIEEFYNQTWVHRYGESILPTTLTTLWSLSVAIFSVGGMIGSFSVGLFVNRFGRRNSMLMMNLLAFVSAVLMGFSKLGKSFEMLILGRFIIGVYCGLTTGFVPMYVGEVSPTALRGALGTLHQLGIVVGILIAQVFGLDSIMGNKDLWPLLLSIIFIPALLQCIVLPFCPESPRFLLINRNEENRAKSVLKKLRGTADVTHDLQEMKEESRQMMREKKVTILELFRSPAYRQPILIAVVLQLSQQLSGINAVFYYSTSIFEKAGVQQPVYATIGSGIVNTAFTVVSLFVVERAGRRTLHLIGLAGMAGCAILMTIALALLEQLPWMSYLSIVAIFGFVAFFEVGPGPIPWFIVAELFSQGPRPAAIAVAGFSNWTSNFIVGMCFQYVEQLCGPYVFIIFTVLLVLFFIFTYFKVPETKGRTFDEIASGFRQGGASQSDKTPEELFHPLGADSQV

[2] = target: Hexose transporter 1 (Plasmodium falciparum) (UniProt O97467); test: ST_JUDE_LEISH: Cytotoxicity at 2uM final concentration against transgenic Leishmania Mexicana promastigotes LmPfHT that are glucose transport deficient and complemented with the Plasmodium falciparum hexose transporter. Activity is measured by DNA content using SYBR green in vitro
[3] = target: Glucose transporter (Leishmania mexicana) (UniProt O61059); test: ST_JUDE_LEISH: Cytotoxicity at 2uM final concentration against transgenic Leishmania Mexicana promastigotes LmGT2 that are glucose transport deficient and complemented with the L. Mexicana glucose transporter 2. Activity is measured by DNA content using SYBR green in vitro

| Compound | inhibition [1] | inhibition [2] | inhibition [3] |
| --- | --- | --- | --- |
| O=C(c1cc(-c2cccs2)n[nH]1)N1CCN(S(=O)(=O)c2ccc(Cl)cc2)CC1 | 2.31% | 2.77% | 1.76% |
| CN(C)C(CNC(=O)c1cc(-c2ccncc2)c(-c2ccc(Cl)c(O)c2)o1)c1ccccc1 (stereo unspecified) | 1.95% | 1.6% | 8.87% |
| COc1ccc2nccc([C@@H](O)CN3CCC(NC(=O)/C=C/c4cc(F)cc(Br)c4)CC3)c2c1 | 6.91% | 4.62% | -0.22% |
| CCCCCc1cc(O)c2c(c1)OC(C)(C)C=C2C1=CCN(Cc2ccsc2)CC1 | 2.33% | 2.79% | 2.52% |
| Cc1cc2cc(/C=C/C(=O)NC3CCC(CCN4CCc5ccc(C#N)cc5CC4)CC3)ccc2[nH]1 (stereo unspecified) | 9.08% | 7.95% | 8.66% |
| O=C(NCc1ccc(F)cc1)Nc1cccc(-c2ccc(-c3nc4ccccc4[nH]3)cc2)c1 | 1.76% | 0.3% | -0.44% |
| CC(=O)N/N=C/[C@H](CCc1ccccc1)NC(=O)[C@H](CC(C)C)NC(=O)c1cccc(OCCN2CCOCC2)c1 | 6.39% | 8.07% | 5.79% |
| Cc1cccc2nc(-c3ccc(-c4cccc(CN5CCCC(N)C5)c4)s3)[nH]c12 (stereo unspecified) | 12.7% | 11.2% | 11.7% |
| COc1ccc(Cc2cnc(N)nc2N)cc1OCCCOc1ccccc1 | -0.49% | 0.92% | -0.52% |
| CN1CCN(CCCN(Cc2ccc(-c3ccc(CNCCc4ccccc4)cc3)cc2)C(=O)c2cccs2)CC1 | 2.36% | 1.19% | 3.32% |
| Cc1ccc(-n2c(Sc3ncnc4sccc34)nnc2N2CCCC2)cc1 | 2.72% | 2.48% | 1.41% |
| O=C(NCCc1cccc(Cl)c1Cl)c1ccc(N2CCN(c3ccncc3)CC2)nc1 | 38.6% | 16.9% | 21.8% |
